Among the data in PubChem BioAssay (NCATS) are Potency values, retold here.

Results filed as inconclusive are left out. Where a call stands in place of a potency, no number is given. Calls of active or inactive are those of the source. Calls come from the whole dose curve.
Potency is the fitted concentration of half-maximal effect.

The nature of this experiment: Cytotoxicity counterscreen for inhibitors of SARS-CoV-2 cell entry (AID 1645845). Note: nearly all actives have a fitted effect of over 50% in size. To be noted: cell viability (SARS-CoV-2 entry assay cells); series mostly up to 57.1 µM. In short, it runs like this: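 HEK293-ACE2 cells (Expi293F stably expressing human ACE2) seeded overnight, then compound for 1 h plus 48 h at 37C. Viability as ATP content by luminescence; normalized to wells with cells and media-only wells.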
In general terms: A counterscreen serves to expose hits that act by an unwanted route or on another target.
As for `CN(C)CCOC1=Cc2ccccc2Sc2ccc(Cl)cc21`, the Potency result is “inactive”.

For the compound `CCOC(CN1CCN(CC(C)C(=O)c2ccccc2)CC1)c1ccccc1` (centres undefined), the Potency entry was “inactive”.

As for `CC[N+]1(CC)CCC(=C(c2ccccc2)c2ccccc2)C1C` (centres undefined), the Potency result is “inactive”.

Take `CC(C)C(=O)OCc1cccc(OC(=O)[C@@H]2N3C(=O)[C@@H](NC(=O)Cc4ccccc4)[C@H]3SC2(C)C)c1`: the Potency entry is “inactive”.

Consider `CCc1ccc(C(=O)C(C)CN2CCCCC2)cc1` (centres undefined), for which the Potency result was “inactive”.

Regarding `OC[C@H]1O[C@@H](O[C@@H]2[C@@H](CO)O[C@](O)(CO)[C@H]2O)[C@H](O)[C@@H](O)[C@H]1O`, the Potency entry was “inactive”.

With `CCCCN1CCCC[C@H]1C(=O)Nc1c(C)cccc1C`, the Potency entry was “inactive”.

As for `CCCCN(CCCC)CC(O)c1cc(Cl)cc2c1-c1ccc(Cl)cc1/C2=C/c1ccc(Cl)cc1` (centres undefined), the Potency entry is “inactive”.

Consider `C[C@@H](CN(C)C)CN1c2ccccc2Sc2ccccc21`, for which the Potency entry was “inactive”.

For `CN(C)CCOc1ccccc1Cc1ccccc1`, the Potency result was “inactive”.

Regarding `C#CCN(C)Cc1ccccc1`, the Potency entry was “inactive”.

For the compound `CCCCOc1ccc(CC(=O)NO)cc1`, the Potency entry was “inactive”.

With `O=C(CCCCCCCCC#CI)Oc1ccccc1`, the Potency result was “inactive”.

Regarding `CN(Cc1cc(Br)cc(Br)c1N)C1CCCCC1`, the Potency entry was “inactive”.

Take `CN(C)CCn1nnnc1SCC1=C(C(=O)O)N2C(=O)[C@@H](NC(=O)Cc3csc(N)n3)[C@H]2SC1`: the Potency entry is “inactive”.

For `C=C1C(=C/C=C2\CCC[C@]3(C)[C@@H]([C@H](C)/C=C/[C@@H](O)C4CC4)CC[C@@H]23)C[C@@H](O)C[C@@H]1O`, the Potency result was “inactive”.

Take `CN(C)CCN1C(=O)c2ccccc2N(C)c2ccccc21`: the Potency result was “inactive”.

As for `O=c1[nH]c2ccccc2n1CCCN1CCN(C(c2ccccc2)c2ccccc2)CC1`, the Potency result was “inactive”.

For the compound `CC1(C)CCC(C)(C)c2cc(NC(=O)c3ccc(C(=O)O)cc3)ccc21`, the Potency entry was “inactive”.

Regarding `O=C1NCCN1CCN1CCC(c2cn(-c3ccc(F)cc3)c3ccc(Cl)cc23)CC1`, the Potency is 28.2 µM (active).

Turning to `O=C(O)[C@H](O)[C@@H](O)[C@H](O[C@@H]1O[C@H](CO)[C@H](O)[C@H](O)[C@H]1O)[C@H](O)CO`, the Potency result was “inactive”.

For `CCC(=O)c1ccc2c(c1)N(CCCN(C)C)c1ccccc1S2`, the Potency entry was “inactive”.

In the case of `COC(=O)Nc1nc2ccc(Sc3ccccc3)cc2[nH]1`, the Potency result was “inactive”.

Take `COc1ccc(CCN(C)CCCC(C#N)(c2cc(OC)c(OC)c(OC)c2)C(C)C)cc1OC` (centres undefined): the Potency entry is “inactive”.

For `COCc1c(C(C)C)nc(C(C)C)c(/C=C/[C@@H](O)C[C@@H](O)CC(=O)O)c1-c1ccc(F)cc1`, the Potency result was “inactive”.

Regarding `CC(C(O)c1ccccc1)N(C)C/C=C/c1ccccc1` (centres undefined), the Potency entry is “inactive”.

For the compound `CCCCC/C=C\C/C=C\CCCCCCCC(=O)NC(C)c1ccccc1` (centres undefined), the Potency entry was “inactive”.

Turning to `COc1cc(C(=O)OCCCN2CCCN(CCCOC(=O)c3cc(OC)c(OC)c(OC)c3)CC2)cc(OC)c1OC`, the Potency entry is “inactive”.

Turning to `CCN(CC)CCOCCOC(=O)C1(c2ccccc2)CCCC1`, the Potency result is “inactive”.

Regarding `O=C1OC2(c3ccccc31)c1cc(I)c(O)c(I)c1Oc1c2cc(I)c(O)c1I`, the Potency entry was “inactive”.

`CC(=O)c1ccc2c(c1)N(CCCN(C)C)c1ccccc1S2`: the Potency entry is “inactive”.

Turning to `CC(Cc1ccccc1)NCc1ccccc1Cl` (centres undefined), the Potency entry was “inactive”.

In the case of `CCCNC(C)(C)COC(=O)c1ccccc1`, the Potency entry was “inactive”.

In the case of `C[C@H](O)C(=O)Nc1c(I)c(C(=O)NC(CO)CO)c(I)c(C(=O)NC(CO)CO)c1I`, the Potency result is “inactive”.

As for `NC(=O)c1ncn([C@@H]2O[C@H](CO)[C@@H](O)[C@H]2O)c1N`, the Potency entry was “inactive”.

For `Cc1ccc(C(=O)Nc2ccc(S(=O)(=O)O)c3cc(S(=O)(=O)O)cc(S(=O)(=O)O)c23)cc1NC(=O)c1cccc(NC(=O)Nc2cccc(C(=O)Nc3cc(C(=O)Nc4ccc(S(=O)(=O)O)c5cc(S(=O)(=O)O)cc(S(=O)(=O)O)c45)ccc3C)c2)c1`, the Potency entry was “inactive”.

Take `C=CCOc1cc(Cl)ccc1C(=O)NCCN(CC)CC`: the Potency entry was “inactive”.

As for `CCN(CCCc1ccccc1)CCCc1ccccc1`, the Potency entry was “inactive”.

Consider `Cc1cc2nc3ccc(=[N+](C)C)cc-3sc2cc1N`, for which the Potency was 22.4 µM (active).
